We go through 37 compounds from PMC5540273 (PLoS ONE, 2017).
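Note: KINOMEscan kinase panel screen.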

In the first experiment the test system is NLK. The conditions noted are these: concentration: 1 μM, replicates: in singlicate; n = 1.
Consider `O=C(Nc1cccc(-c2nn3ccccc3c2-c2ccnc(Nc3cccc(C(F)(F)F)c3)n2)c1)c1c(F)cccc1F` [GSK292658], for which the “%Inh” value was 33%.

With `O=C(NC1CCN(c2ccnc(Nc3ccc(F)cc3)n2)C1)c1cc2ccccc2s1` (stereo not drawn) [GSK1379716], the “%Inh” value is 31%.

With `COc1cc(Nc2nccc(-c3c(-c4cccc(NC(=O)c5c(F)cccc5F)c4)nn4ncccc34)n2)cc(OC)c1OC` [GSK327238], the “%Inh” value is listed as 82%.

Consider `COc1cccc(-c2ccc3c(NC(=O)C4CC4)n[nH]c3n2)c1` [SB-710903], for which the “%Inh” value is 49%.

`Cn1cc(-c2ccc3c(c2)CCN3C(=O)Cc2cccc(Cl)c2)c2c(N)ncnc21` [GSK2606590]: the “%Inh” value is reported as 0%.

The subject of the next experiment is T1, OSR1.
T1 construct: gene OXSR1
The conditions noted are these: concentration: 1 μM, replicates: in singlicate; n = 1.
`FC(F)(F)c1ccc(/C=C/c2cncnc2Nc2ccc3[nH]c(Cc4ccccc4)nc3c2)cc1` [GW709199]: the “%Inh” value is 0%.

With `COc1ccc(Nc2nccc(NCCNC(=O)c3cc4ccccc4s3)n2)cc1` [GSK1379896], the “%Inh” value is 10%.

As to `Cl.Cl.NCC(NCc1ccc(-c2ccnc3[nH]ccc23)s1)c1ccccc1` (stereo not drawn) [GSK1321565], the “%Inh” value is given as 10%.

Consider `O=C(Nc1cccc(-c2nn3ncccc3c2-c2ccnc(Nc3ccccc3)n2)c1)c1c(F)cccc1F` [GSK198271], for which the “%Inh” value came to 16%.

Consider `Cn1cc(-c2ccc3c(c2)CCN3C(=O)Cc2cccc(F)c2)c2c(N)ncnc21` [GSK2603358], for which the “%Inh” value is on record as 37%.

Take `Nc1ncc(-c2cccnc2)c2scc(-c3ccc4c(c3)CCN4C(=O)Cc3ccccc3)c12` [GSK683281]: the “%Inh” value stood at 19%.

Turning to `COC(=O)Nc1nc2cc(Oc3ccc(NC(=O)Nc4cc(C(F)(F)F)ccc4F)cn3)ccc2[nH]1.Cl.Cl` [GW681170], the “%Inh” value is given as 0%.

As to `CCn1c(-c2nonc2N)nc2c(C#CC(C)(C)O)nc(OC[C@H](N)c3ccccc3)cc21` [GSK943949], the “%Inh” value was 0%.

In the case of `COc1ccc(Nc2nccc(N3CCC(NC(=O)Nc4cccc(OC)c4)C3)n2)cc1` (stereo not drawn) [GSK1379742], the “%Inh” value stood at 0%.

Take `O=C(Nc1cccc(Oc2ccc3nc(NC(=O)C4CC4)cn3n2)c1)c1ccccc1C(F)(F)F`: the “%Inh” value was found to be 0%.

As to `Fc1ccc(-c2ncn(C3CCNCC3)c2-c2ccnc(Oc3ccc(-c4ccccc4)cc3)n2)cc1` [SB-245391], the “%Inh” value came to 36%.

Take `CC(=O)Nc1nc2cnc(Nc3cc(NC(=O)c4cccc(C5(C#N)CC5)c4Cl)ccc3C)nc2s1`: the “%Inh” value amounted to 0%.

`Clc1ccc(-c2nn3ncccc3c2-c2ccnc(Nc3ccc4c(c3)OCCO4)n2)cc1` [GW829116]: the “%Inh” value stood at 0%.

Regarding `O=C(Nc1ccccc1F)NC1CCN(c2ccnc(Nc3ccc(F)cc3)n2)CC1` [GSK1379800], the “%Inh” value is listed as 0%.

For the compound `c1ccc(-c2cnc3nccnn23)cc1` [AH20685], the “%Inh” value is recorded as 0%.

Take `COc1cc2c(cc1OCCN1CCNCC1)ncc1c3ccc(C#N)cc3[nH]c21`: the “%Inh” value worked out at 20%.

On to `COc1cccc(C2=C(Nc3ccc(Cl)c(C(=O)O)c3)C(=O)NC2=O)c1` [SB-390769], for which the “%Inh” value is recorded as 100%.

Turning to `O=C(O)C(F)(F)F.O=C(O)C(F)(F)F.O=c1[nH]ccc2nc(N[C@@H]3CCCNC3)nc(Nc3ccc(S(=O)(=O)N4CCOCC4)cc3)c12` [GSK2177277], the “%Inh” value was 92.1%.

As to `COc1cccc(NC(=O)NC2CCN(c3ccnc(Nc4cc(OC)c(OC)c(OC)c4)n3)C2)c1` (stereo not drawn) [GSK1379763], the “%Inh” value was 0%.

Take `O=c1[nH]cc(-c2ccc(N3CCOCC3)cc2)c2sc(-c3cn[nH]c3)cc12` [GSK2276055]: the “%Inh” value stood at 1%.

For the compound `Nc1ncc(-c2ccc3nccc(-c4ccncc4)c3c2)cc1S(=O)(=O)N1CCOCC1` [GSK1627798], the “%Inh” value was determined as 0%.

For `Cl.c1ccc(-c2ccc3c(Nc4ccc5[nH]ncc5c4)ccnc3c2)nc1` [GW440137], the “%Inh” value was found to be 5%.

As for `Cc1ccc(C)c(NC(=O)NC2CCN(c3ccnc(Nc4ccc(F)cc4)n3)C2)c1` (stereo not drawn) [GSK1379720], the “%Inh” value came out at 0%.

Turning to `Cl.Cl.NCC(NC(=O)c1cc(-c2ccccc2)c(-c2ccnc3[nH]ccc23)s1)c1ccccc1` (stereo not drawn) [GSK1321561], the “%Inh” value was 15%.

As for `Cc1occc1-c1ncc(OC[C@@H](N)Cc2c[nH]c3ccccc23)cc1-c1ccc2[nH]nc(C)c2c1.O=C(O)C(F)(F)F` [GSK682037], the “%Inh” value amounted to 8%.

As to `CN(c1ccc(NC(=O)Nc2cc(C(F)(F)F)ccc2F)cc1)c1ccnc(Nc2ccc(S(N)(=O)=O)cc2)n1` [GW809893], the “%Inh” value is 6%.

For `CC(C)c1nc(-c2cccc(NS(=O)(=O)c3c(F)cccc3F)c2F)c(-c2ccnc(Nc3ccc(N4CCOCC4)nc3)n2)s1` [GSK2008607], the “%Inh” value came to 0%.

For the compound `Cc1cccc(Nc2nc(N[C@H]3CCNC3)ncc2C(N)=O)c1.Cl` [GSK2197149], the “%Inh” value came out at 18%.

Regarding `COc1cccc(C(=O)Nc2cccc(Oc3ccc4nc(NC(=O)C5CC5)cn4n3)c2)c1`, the “%Inh” value is recorded as 0%.

For `Cl.c1ccc(-c2ccc3c(Nc4ccc5[nH]ccc5c4)ccnc3c2)nc1` [GW440138], the “%Inh” value is recorded as 4%.

As to `CC(=O)N1CCN(c2ccc(Nc3nccc(-c4sc(C(C)C)nc4-c4cccc(NS(=O)(=O)c5cccc(Cl)c5)c4)n3)cn2)CC1` [GSK1660437], the “%Inh” value is reported as 5%.

Turning to `CCn1c(-c2nonc2N)nc2c(C#CC(C)(C)O)ncc(OCCCCN)c21.O=C(O)C(F)(F)F.O=C(O)C(F)(F)F` [GSK507274], the “%Inh” value amounted to 40%.

As for `O=C(Nc1cccc(-c2nn3ccccc3c2-c2ccnc(Nc3cccc(C(F)(F)F)c3)n2)c1)c1c(F)cccc1F` [GSK292658], the “%Inh” value was found to be 19%.

Turning to `O=C(NC1CCN(c2ccnc(Nc3ccc(F)cc3)n2)C1)c1cc2ccccc2s1` (stereo not drawn) [GSK1379716], the “%Inh” value is reported as 11%.

For the compound `COc1cc(Nc2nccc(-c3c(-c4cccc(NC(=O)c5c(F)cccc5F)c4)nn4ncccc34)n2)cc(OC)c1OC` [GSK327238], the “%Inh” value came to 19%.

With `COc1cccc(-c2ccc3c(NC(=O)C4CC4)n[nH]c3n2)c1` [SB-710903], the “%Inh” value was found to be 13%.

`Cn1cc(-c2ccc3c(c2)CCN3C(=O)Cc2cccc(Cl)c2)c2c(N)ncnc21` [GSK2606590]: the “%Inh” value amounted to 16%.
